Laboratory results published in PubChem BioAssay (NCI).
This is part of a sample that, as a whole, favours compounds with a hit. Of some 83,000 tested, about 20% had one in any assay.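 Single-concentration screen, 48 h exposure, 96-well plates. Endpoint: percent growth. Below 10 = active.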 Calls of active or inactive are those of the source.

How the values were obtained:
Test in all cases: NCI-60 one-dose screen, 48 h (100 = growth as untreated, 0 = no growth, -100 = all killed)
Conditions in all cases: 10 µM unless noted
SK-MEL-2 melanoma = test system: SK-MEL-2 melanoma
EKVX NSCLC = test system: EKVX NSCLC
SN12C renal = test system: SN12C renal
UO-31 renal = test system: UO-31 renal
TK-10 renal = test system: TK-10 renal
ACHN renal = test system: ACHN renal
CAKI-1 renal = test system: CAKI-1 renal
A498 renal = test system: A498 renal
CCRF-CEM leukemia = test system: CCRF-CEM leukemia
MOLT-4 leukemia = test system: MOLT-4 leukemia

Measured: growth

C[n+]1c(-c2ccccc2)c2cc(N)ccc2c2ccccc21
active: SN12C renal 4.79%
inactive: SK-MEL-2 melanoma 19.6% | EKVX NSCLC 26.6% | UO-31 renal 89.9% | TK-10 renal 90.4% | ACHN renal 95.7% | CAKI-1 renal 110% | A498 renal 126% | CCRF-CEM leukemia 50.9% | MOLT-4 leukemia 33.5%

CCOC(=O)CCC[P+](c1ccccc1)(c1ccccc1)c1ccccc1
inactive: SK-MEL-2 melanoma 85.4% | EKVX NSCLC 75.5% | SN12C renal 82% | UO-31 renal 87.5% | TK-10 renal 95.9% | ACHN renal 97.9% | CAKI-1 renal 101% | A498 renal 86.3% | CCRF-CEM leukemia 72.6% | MOLT-4 leukemia 72%

O=C(Nc1ccc(Nc2ccncc2)cc1)c1ccc([N+](=O)[O-])cc1
inactive: SK-MEL-2 melanoma 94.8% | EKVX NSCLC 69.9% | SN12C renal 72.9% | UO-31 renal 55.6% | TK-10 renal 90.4% | ACHN renal 80.4% | CAKI-1 renal 52.6% | A498 renal 76%
active: CCRF-CEM leukemia 1.05% | MOLT-4 leukemia 6.48%

C=C(C)[C@@H]1CC[C@]2(C)[C@H](CC[C@@H]3[C@@H]([C@@](C)(O)CCC=C(C)C)CC[C@]32C)[C@@]1(C)CCC(=O)N1CCN(C)CC1
active: SK-MEL-2 melanoma -88.5% [100 µM] | EKVX NSCLC -66.4% [100 µM] | SN12C renal -95.6% [100 µM] | UO-31 renal -100% [100 µM] | TK-10 renal -79.3% [100 µM] | ACHN renal -100% [100 µM] | CAKI-1 renal -90.7% [100 µM] | A498 renal -96% [100 µM] | CCRF-CEM leukemia -27.6% [100 µM] | MOLT-4 leukemia -41.2% [100 µM]

N#C/C(=C(/O)CCCO)c1nc2ccccc2c(=O)[nH]1
inactive: SK-MEL-2 melanoma 87.7% | EKVX NSCLC 108% | SN12C renal 100% | UO-31 renal 106% | TK-10 renal 110% | ACHN renal 106% | CAKI-1 renal 149% | A498 renal 124% | CCRF-CEM leukemia 97.8% | MOLT-4 leukemia 105%

Cn1cc(-c2nnc(-c3cn(C)c4ncccc34)s2)c2ccccc21
inactive: SK-MEL-2 melanoma 79.8% | EKVX NSCLC 70.7% | SN12C renal 50.3% | UO-31 renal 39% | TK-10 renal 79.9% | ACHN renal 86.6% | CAKI-1 renal 47% | A498 renal 31% | CCRF-CEM leukemia 38.3% | MOLT-4 leukemia 47.9%

CCCCC(CC)COC(=O)C[N+](C)(C)CCOC(c1ccccc1)c1ccccc1 (stereo not given)
active: SK-MEL-2 melanoma -26.9%
inactive: EKVX NSCLC 57.9% | SN12C renal 43.2% | UO-31 renal 95.6% | TK-10 renal 53.7% | ACHN renal 101% | CAKI-1 renal 97.4% | A498 renal 101% | CCRF-CEM leukemia 20.4% | MOLT-4 leukemia 40.7%

CC(=O)Nc1ccc(C=Nc2ccc3ccccc3c2)cc1
inactive: SK-MEL-2 melanoma 121% | EKVX NSCLC 116% | SN12C renal 99% | UO-31 renal 98.5% | TK-10 renal 106% | ACHN renal 118% | CAKI-1 renal 47.4% | A498 renal 108% | CCRF-CEM leukemia 93% | MOLT-4 leukemia 100%

O=[N+]([O-])c1cc(CCl)ccc1OCCBr
inactive: SK-MEL-2 melanoma 106% | EKVX NSCLC 104% | SN12C renal 99.7% | UO-31 renal 80.8% | TK-10 renal 101% | ACHN renal 107% | CAKI-1 renal 92% | A498 renal 91.9% | CCRF-CEM leukemia 86.6% | MOLT-4 leukemia 109%

CC1=CCc2ccccc21
inactive: SK-MEL-2 melanoma 140% | EKVX NSCLC 110% | SN12C renal 88% | UO-31 renal 70.8% | TK-10 renal 103% | ACHN renal 98.6% | CAKI-1 renal 87.7% | A498 renal 89.9% | CCRF-CEM leukemia 94.3% | MOLT-4 leukemia 97%

O=C(CSc1nc2ccc([N+](=O)[O-])cc2[nH]1)Nc1cccc(Cl)c1
inactive: EKVX NSCLC 16.7% | TK-10 renal 37.8% | ACHN renal 22.5% | CAKI-1 renal 17.6% | CCRF-CEM leukemia 16.4%
active: SK-MEL-2 melanoma 7.44% | SN12C renal 6.25% | UO-31 renal 9.96% | A498 renal 5.48% | MOLT-4 leukemia 7.99%

CCCCCn1c(C)cc(/C=C\c2ccc3cc(C)ccc3[n+]2C)c1C
active: SK-MEL-2 melanoma -81.9% | EKVX NSCLC -47.9% | SN12C renal -90.3% | UO-31 renal -61.4% | TK-10 renal -57.6% | ACHN renal -89.3% | CAKI-1 renal -80.3% | A498 renal -46% | CCRF-CEM leukemia -13.3% | MOLT-4 leukemia 7.02%

COc1ccc(NC(=S)NNc2ccc(-c3ccc(OC)c(OC)c3)nn2)cc1
inactive: SK-MEL-2 melanoma 106% | EKVX NSCLC 104% | SN12C renal 100% | UO-31 renal 83.3% | TK-10 renal 105% | ACHN renal 102% | CAKI-1 renal 77% | A498 renal 83.4% | CCRF-CEM leukemia 103% | MOLT-4 leukemia 96.3%

CCOC(CNC(=O)c1cccc([N+](=O)[O-])c1)OCC
inactive: SK-MEL-2 melanoma 97.2% | EKVX NSCLC 97.4% | SN12C renal 92.7% | UO-31 renal 81.8% | TK-10 renal 82.8% | ACHN renal 108% | CAKI-1 renal 89.9% | A498 renal 84.5% | CCRF-CEM leukemia 111% | MOLT-4 leukemia 100%

Cc1nc(Cl)cc(N(c2cc(Cl)nc(C)n2)c2ncc(C(=O)Nc3c(C)cccc3Cl)s2)n1
active: CAKI-1 renal 4%
inactive: SK-MEL-2 melanoma 87.4% | EKVX NSCLC 84.7% | SN12C renal 37.5% | UO-31 renal 24.8% | TK-10 renal 36.7% | ACHN renal 14.1% | A498 renal 35.6% | CCRF-CEM leukemia 53.7% | MOLT-4 leukemia 40.6%

CCOC(=O)CC(c1ccccc1)C(C#N)c1ccccc1 (stereo not given)
inactive: SK-MEL-2 melanoma 106% | EKVX NSCLC 87.5% | SN12C renal 109% | UO-31 renal 84% | TK-10 renal 101% | ACHN renal 103% | CAKI-1 renal 87.1% | A498 renal 91.3% | CCRF-CEM leukemia 98.9% | MOLT-4 leukemia 88.8%

CC(C)c1ccc(/C=N/N=C(N)N)cc1
inactive: SK-MEL-2 melanoma 102% | EKVX NSCLC 87.1% | SN12C renal 93.8% | UO-31 renal 73.2% | TK-10 renal 95.1% | ACHN renal 83.2% | CAKI-1 renal 50.9% | A498 renal 106% | CCRF-CEM leukemia 35.7% | MOLT-4 leukemia 45.7%

CC1(C)OC2[C@@H](CNC(=O)NC(=O)NC(=O)CI)O[C@@H](n3cnc4c(NC(=O)Nc5ccccc5)ncnc43)[C@H]2O1 (stereo not given in full)
active: UO-31 renal -78.6% | CAKI-1 renal -69% | CCRF-CEM leukemia -44% | MOLT-4 leukemia -23.6%
inactive: SK-MEL-2 melanoma 95.4% | EKVX NSCLC 77.3% | SN12C renal 82.8% | TK-10 renal 102% | ACHN renal 66.2% | A498 renal 99.4%

Nc1nc(Nc2ccccc2)c2ncn(Cc3ccc4c(c3)OCO4)c2n1
inactive: SK-MEL-2 melanoma 12.2% | EKVX NSCLC 48.7% | SN12C renal 43% | UO-31 renal 49.3% | TK-10 renal 63.3% | ACHN renal 56.7% | CAKI-1 renal 31.5% | A498 renal 39.8% | CCRF-CEM leukemia 66.8% | MOLT-4 leukemia 13.4%

O=C1/C(=C/c2ccc(OCc3ccccc3)cc2)Oc2cc(OCCN3CCCCC3)ccc21
inactive: SK-MEL-2 melanoma 112% | EKVX NSCLC 80.5% | SN12C renal 82.4% | UO-31 renal 70.6% | TK-10 renal 104% | ACHN renal 89.6% | CAKI-1 renal 70.5% | A498 renal 60.9% | CCRF-CEM leukemia 73% | MOLT-4 leukemia 76.1%

CC(C)(C)c1cc(C(=O)Nc2ccccc2C(=O)NCCN)cc(C(C)(C)C)c1
inactive: SK-MEL-2 melanoma 20.3% | EKVX NSCLC 17.8% | UO-31 renal 27.9% | TK-10 renal 75.5% | CAKI-1 renal 45.4% | MOLT-4 leukemia 20.6%
active: SN12C renal -30.8% | ACHN renal -90.3% | A498 renal -11.6% | CCRF-CEM leukemia -8.48%

N#C/C(C(=O)c1ccccc1)=C1/C(=O)Nc2ccc(F)cc21
inactive: SK-MEL-2 melanoma 108% | EKVX NSCLC 94.2% | SN12C renal 98% | UO-31 renal 74% | TK-10 renal 122% | ACHN renal 92.6% | CAKI-1 renal 86.3% | A498 renal 81.1% | CCRF-CEM leukemia 116% | MOLT-4 leukemia 104%

O=C(CSc1nccc(Nc2ccc(S(=O)(=O)Nc3ccccn3)cc2)n1)c1ccc(Cl)cc1
active: CCRF-CEM leukemia -44.8%
inactive: SK-MEL-2 melanoma 97.8% | EKVX NSCLC 101% | SN12C renal 90.7% | UO-31 renal 71.3% | TK-10 renal 109% | ACHN renal 89.8% | CAKI-1 renal 83% | A498 renal 115% | MOLT-4 leukemia 81.4%

O=C1CC(c2ccc3c(c2)OCO3)Nc2ccccc21 (stereo not given)
inactive: SK-MEL-2 melanoma 40.1% | EKVX NSCLC 48.1% | SN12C renal 34.4% | UO-31 renal 43.9% | TK-10 renal 40.1% | ACHN renal 46.9% | CAKI-1 renal 33.9% | CCRF-CEM leukemia 10.8% | MOLT-4 leukemia 62.7%
active: A498 renal -11.2%
